GLS inh: inhibitors of human glutaminase (GLS); O94925; GLS enzymatic activity, qHTS titration; Potency, µM (titrated, usually from 45.5 µM), without a hit: at the highest dose activity change, negative = inhibition, actives largely listed as inhibitors; 410,000 compounds, 0.21% hits; AID 624170
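Human kidney-isoform GLS in 45 mM KH2PO4 pH 8.2, 0.02% Tween-20, with compound, started with 1mM L-Glutamine (added stock). Glutamate oxidase/HRP/Amplex red coupled fluorescence read at start and after 30 min at RT.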
VDR inhibitor: blocks the human vitamin D receptor | P11473 | VDR-SRC2-3 peptide fluorescence polarization, 2 h | Potency, µM, without a hit: max response, negative = inhibition, hits mostly inhibitors | 400,000 compounds, 0.93% hits | AID 504847
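Fluorescence polarization assay of small-molecule disruption of VDR binding to coregulator peptide SRC2-3. Compounds and controls pin-transferred, then read after 2 h incubation at ambient room temperature.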
TrxR1 inh: inhibitors of rat thioredoxin reductase 1; Potency, µM (doses to about 114 µM), for inactives: at the top dose activity change, negative = inhibition, hits mostly inhibitors; O89049; 390,000 compounds, 1% hits; recombinant rTrxR1, NADPH fluorescence consumption, selenite substrate; also: nearly all actives have a fitted effect of over 65% in size
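Rat TrxR1 (90 nM in the dispensed reagent) was pre-reduced with 400 uM NADPH for 5 min at room temperature, then incubated with compound for 15 min. After 400 uM selenite was added, NADPH fluorescence (Ex 340/Em 450 nm) was followed for 8 min.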
GCN5L2 inh: GCN5L2 (KAT2A) acetyltransferase inhibition; Potency, µM (top dose mostly 58.9 µM), without a hit: at the top dose activity change, negative = inhibition, hits mostly inhibitors; Q92830; GCN5L2 HAT assay, ThioGlo1 CoA-SH fluorescence; 390,000 compounds, 0.21% hits
Target sequence (Q92830 whole entry, looked up): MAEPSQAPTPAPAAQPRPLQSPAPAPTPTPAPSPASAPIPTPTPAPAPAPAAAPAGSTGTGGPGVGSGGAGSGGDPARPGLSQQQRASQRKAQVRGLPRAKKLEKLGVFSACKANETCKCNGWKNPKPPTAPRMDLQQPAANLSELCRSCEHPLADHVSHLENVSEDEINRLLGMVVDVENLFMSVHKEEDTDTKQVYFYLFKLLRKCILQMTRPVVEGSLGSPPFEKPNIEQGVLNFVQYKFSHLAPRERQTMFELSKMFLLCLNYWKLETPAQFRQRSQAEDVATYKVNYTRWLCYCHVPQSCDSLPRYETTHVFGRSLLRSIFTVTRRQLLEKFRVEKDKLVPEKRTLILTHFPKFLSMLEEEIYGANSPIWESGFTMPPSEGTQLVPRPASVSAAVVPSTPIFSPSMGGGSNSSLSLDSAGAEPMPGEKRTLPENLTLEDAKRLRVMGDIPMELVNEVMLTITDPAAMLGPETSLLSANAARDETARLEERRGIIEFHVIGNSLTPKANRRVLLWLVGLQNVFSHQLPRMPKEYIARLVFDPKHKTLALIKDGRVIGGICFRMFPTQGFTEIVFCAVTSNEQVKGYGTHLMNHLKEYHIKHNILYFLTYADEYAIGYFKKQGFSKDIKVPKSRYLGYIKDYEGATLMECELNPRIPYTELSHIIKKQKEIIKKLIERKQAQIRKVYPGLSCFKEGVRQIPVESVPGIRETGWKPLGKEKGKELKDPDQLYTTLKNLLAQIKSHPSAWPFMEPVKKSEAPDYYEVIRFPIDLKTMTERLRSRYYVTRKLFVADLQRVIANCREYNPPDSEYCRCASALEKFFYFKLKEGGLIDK
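qHTS, 1536-well. 20nM enzyme, pH 7.5 HEPES/EDTA/Tween-20 buffer; 15 min compound preinc., RT. Start: 75uM H3(1-25), 70uM AcCoA, 50uM ThioGlo1. Read Ex340/Em540 at t=0 (autofluorescence flag) and t=20 min.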
TrxR1 substrate: is turned over as a substrate by rat TrxR1 | purified TrxR1 substrate turnover, NADPH consumption readout | O89049 | 390,000 compounds, 0.01% hits | AID 588456 | Potency, µM (top dose mostly 114 µM), for inactives: at the highest dose activity change, negative = substrate turnover; also: nearly all actives have a fitted effect of over 50% in size
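Rat TrxR1, dispensed at 90 nM, was prereduced with 400 uM NADPH (final) for 5 min at ~22 deg C, then incubated with compound 15 min before 400 uM selenite. A first-read NADPH fluorescence drop versus no-compound background flagged substrates.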
Sfp PPTase inh: inhibitors of Bacillus subtilis Sfp phosphopantetheinyl transferase; 310,000 compounds, 3.5% hits; Biochemical Sfp PPTase activity, qHTS; AID 1490; Potency, µM, inactives show largest response in the series, negative = inhibition, most hits filed as inhibitors;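 also: the enzyme is Sfp with the accession as filed and its product quenches rhodamine fluorescence; 0% = enzyme reaction without inhibitor and -100% = no enzyme wells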
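Reaction rates are the 30-min fluorescence difference (ex 525, em 598 nm) in wells containing 15 nM Sfp, 5 uM rhodamine-CoA and 12.5 uM BHQ-2-YbbR at pH 7.6 with 10 mM MgCl2.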
An asterisk follows results filed as active; ? = inconclusive; / = no result given; [ ] = another dose, or the depositor's remark. An excerpt weighted towards active compounds, which were near 3.8% of everything screened. Calls follow the shape of the dose curve; as a rule, active = well fitted curve in the direction sought with a large enough effect; inconclusive = small, poorly fitted or top-dose-only effect, or another doubt; inactive = no such curve, though single readings can be large; an effect the other way counts as inactive or inconclusive. Unless noted, % is scaled to controls: 0 for no effect and ±100 for the full control effect; potency is read from the fitted curve at half-maximal effect.

SMILES | GLS inh | VDR inhibitor | TrxR1 inh | GCN5L2 inh | TrxR1 substrate | Sfp PPTase inh
CC1(C)NC(=O)N(CCCCOc2cccc(C(F)(F)F)c2)C1=O | 5% | -13% | 17% | -5% | -9% | 5%
CC(=O)c1ccc(OC(=O)COc2ccccc2Cl)cc1 | 6% | ? | 18µM* | -2% | 2% | -4%
O=[N+]([O-])c1cc(C(F)(F)F)cc([N+](=O)[O-])c1Sc1n[nH]c(C(F)(F)F)n1 | 11% | 28µM* | ? | -16% | -3% | 56µM*
CS(=O)(=O)c1ccc(SCC(=O)NC2CCS(=O)(=O)C2)c([N+](=O)[O-])c1 (configuration not stated) | 1% | 1% | 21%[57.1 µM] | -15% | 5%[57.1 µM] | -28%
Cc1cc(Cl)ccc1C(=O)C1CCCN(C(=O)c2snnc2C)C1 (configuration not stated) | -1% | -8% | 29%[57.1 µM] | -2% | -8%[57.1 µM] | -8%
Cc1cc(/C=N/NC(=O)C(=O)N2CCCC2)c(C)n1-c1cccc(Br)c1 | -5% | 4% | -17% | -4% | -12% | -19%
CCOc1cc(/C=C2/C(=O)ON=C2C)ccc1OCc1ccccc1F | -1% | -83% | -26%[11.4 µM] | -16% | 6%[11.4 µM] | 20µM*
Oc1ccc(-c2csc(-c3ccccc3)n2)cc1O | ? | 13% | -19% | -15% | -3%[57.1 µM] | 56µM*
COc1ccc(CSC2=NCCN2)cc1Cl | -1% | 18% | 26% | 2% | 5% | 18%
COc1ccc(N2C(=O)/C(=C/c3cccs3)NC2=S)cc1 | -4% | ? | -21% | ? | -9% | 10µM*
CC(C)CCC(CCN1CCOCC1)c1ccc2c(c1)OCO2 (configuration not stated) | 5% | -8% | 3% | 1% | 2% | 79µM*
COc1ccc(S(=O)(=O)N2Cc3ccccc3CC2C(=O)Nc2ccc(O)cc2)cc1OC (configuration not stated) | 15% | 4% | 9% | -3% | -3% | 8%
CC1Cc2ccccc2N1C(=O)COC(=O)CSc1ccc(F)cc1 (configuration not stated) | 0% | -15% | -12% | -8% | -12% | /
CC(C)(C)C1CCC(C(=O)Nc2ccccc2)CC1 (configuration not stated) | -2% | -7% | 10% | -4% | -9% | 5%
COc1ccc(OC)c2[nH]c(=O)c(CCNS(=O)(=O)c3ccc(Cl)cc3)cc12 | 5% | 0% | 3% | 23% | 7%[57.1 µM] | 4%
C[N+](C)(C)CC[N+]1(C)Cc2c(Cl)c(Cl)c(Cl)c(Cl)c2C1 | 3% | -8% | / | 20µM* | / | -29%
CCCCn1c(=N)n(CC(=O)c2ccc([N+](=O)[O-])cc2)c2ccccc21 | / | / | / | -3% | / | 56µM*
CC(=O)NC1C(=O)N(CCN2CCOCC2)c2ccc(F)cc21 (configuration not stated) | -23% | ? | 0% | -3% | -2% | 71µM*
CC(C)(C)c1ccc(C(=O)CCCSC2=C(C#N)C(c3ccco3)C3=C(CCCC3=O)N2)cc1 (configuration not stated) | -8% | -13% | -14%[57.1 µM] | -12% | 0%[57.1 µM] | 50µM*
Nc1c(C(O)(C(F)(F)F)C(F)(F)F)ccc2ccccc12 | 10% | -5% | 16%[57.1 µM] | -3% | 15%[57.1 µM] | 45µM*
Cc1ccc(C(=O)/C=C\NCc2ccccc2)cc1 | 8% | 0% | -14% | -4% | -16% | 89µM*
CCOc1ccc2[nH]c(=O)c(CN(CCc3ccccc3)C(=O)N3CCOCC3)cc2c1 | -5% | -6% | -15% | 0% | 4% | -6%
O=C(O)c1cc(O)c2c(c1)[O][Bi][O]2 | -3% | -1% | / | -16% | / | ?
CC(=O)c1cccc(OCC(=O)N(C)CC(=O)NCc2ccco2)c1 | 13µM* | 7% | ? | -18% | 4% | /
Cc1cc(C(c2ccc(C)o2)c2ccc(C)o2)c(O)c([N+](=O)[O-])c1 | 13% | -8% | -19%[57.1 µM] | -3% | 12%[57.1 µM] | 50µM*
SMILES | GLS inh | VDR inhibitor | TrxR1 inh | GCN5L2 inh | TrxR1 substrate | Sfp PPTase inh
O=C(Nc1ccc(Cl)cc1)N1CCc2ccccc2C1 | 4% | 8% | 11%[11.4 µM] | -5% | 4%[11.4 µM] | 79µM*
Cn1nccc1C(=O)NCCN1C(=O)OC(C)(C)C1(C)O (configuration not stated) | -6% | -17% | 0% | -7% | -4% | 20%
CCOc1ccccc1NC(=O)CC1SC(=N)N(c2ccccc2)C1=O (configuration not stated) | / | / | / | -11% | / | -5%
O=[N+]([O-])c1ccc(-c2csc3[n+]2CCS3)cc1 | -9% | ? | 9% | -6%[0.501 µM] | -3% | 11µM*
NC(=O)C(CCC(=O)c1ccc(Br)cc1)S(=O)(=O)c1ccccc1 (configuration not stated) | 3% | -7% | 9%[57.1 µM] | -3% | 6%[57.1 µM] | 1%
CCOC(=O)c1c(NC(=O)CSc2nnc(CNC(=O)c3ccco3)n2C)sc2c1CCC2 | 19% | -4% | ? | -2% | -3% | -14%
Cc1cc(C)nc(SCCC(=O)N(C)C)n1 | 2% | -7% | -3% | -11% | -5% | 50µM*
O=C1c2ccccc2NC(c2ccc(-c3ccccc3F)o2)N1O (configuration not stated) | 9% | -13% | ? | -12% | 1% | /
CCS(=O)(=O)N1CCN(c2ccc(C(=O)N3CCOCC3)cc2[N+](=O)[O-])CC1 | 0% | -11% | 1% | -5% | -3% | 16%
N#CC(=C=[N-])c1nc2ccccc2nc1-[n+]1cccc(NC(=O)c2ccccc2)c1 | -8% | -13% | 6% | 0% | -5% | 8.9µM*
Cc1cccc(N(C(=O)c2snc(C(N)=O)c2N)C(C(=O)NCC2CCCO2)c2cccs2)c1 (configuration not stated) | -10% | -12% | 9% | -8% | 7% | -2%
Nc1c(N(CCCO)C(=O)CCCN2C(=O)c3cccc4cccc(c34)C2=O)c(=O)[nH]c(=O)n1Cc1ccccc1 | 2% | -19% | -22% | / | -4% | /
Cc1ccc(S(=O)(=O)N(CC(=O)O)Cc2ccco2)cc1 | ? | 0% | 6% | 0% | 3% | 6%
c1cncc(-c2cc(-n3ccnc3)ncn2)c1 | / | -16% | / | ? | / | 79µM*
Cc1ccc2[nH]c(=O)c(C(c3nnnn3C(C)(C)C)N3CCN(C(=O)c4ccco4)CC3)cc2c1 (configuration not stated) | -6% | 11% | -26% | -10% | 5% | 45µM*

Screening data: PubChem BioAssay, National Center for Advancing Translational Sciences (NCATS)
